Records with an inconclusive call do not appear. The source made the active and inactive calls. Unless noted, calls follow the shape of the dose curve; as a rule, active = well fitted curve in the direction sought with a large enough effect in the repeat runs; inconclusive = weak or mixed curves; inactive = no such curve, though single readings can be large; an effect the other way counts as inactive or inconclusive.
Legend:
[1] = qHTS assay to identify small molecule agonists of H2AX (AID 1224845; active = well fitted activation curve with a large enough effect in the signal ratio in the repeat runs, not every such curve was filed as active; the % refers to the signal ratio)
Summary of the method: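 Wild-type CHO-K1 cells, plated overnight, exposed 3hr at 37C to 15 concentrations (0.76% DMSO final). Lysed, then HTRF anti-pH2AX (S139) cryptate and anti-H2AX-d2 antibodies, 24 hr room temperature; 665/620 nm emission read.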

[2] = qHTS assay to identify small molecule agonists of the hypoxia (HIF-1) signaling pathway (AID 1224846; active = well fitted activation curve with a large enough effect in the signal ratio in the repeat runs, not every such curve was filed as active; the % refers to the signal ratio)
Summary of the method: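 Measured by blue/green FRET after loading CCF4-AM: beta-lactamase expressed from a hypoxia response element in ME-180 cells. Test agents were delivered in DMSO and left 17 hrs; cells had been plated 5 hrs earlier in low-serum (0.5% dialyzed FBS) medium.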

[3] = qHTS assay to identify small molecule agonists of H2AX - cell viability counter screen (AID 1224847; calls by dose curve; also: top concentration of the series differs between compounds; nearly all actives have a fitted effect of over 30% in size)
Summary of the method: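 Viability of CHO-K1 (wild type) cells after 3 hr compound exposure was measured by CellTiter-Glo luminescence.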

[4] = qHTS assay to identify small molecule antagonists of the estrogen related receptor (ERR) signaling pathway from Tox21 library (AID 1224848); also: nearly all actives have a fitted effect of over 50% in size
Summary of the method: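 Luminescent reporter read-out (ONE-Glo) from NTP's ERR cell line after 18 h treatment at 37 C with DMSO-dissolved Tox21 compounds; cells pre-plated 6 h beforehand at 2,000 per well.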

[5] = qHTS assay to identify small molecule agonists of the estrogen related receptor (ERR) signaling pathway from Tox21 library (AID 1224849; calls by dose curve; also: nearly all actives have a fitted effect of over 15% in size); conditions: ERR reporter cell line, ONE-Glo luciferase, 18 h; at 92.4 µM (top of the series) unless noted
Summary of the method: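 We plated ERR reporter cells, waited 6 h, added compounds in DMSO by pin tool and incubated them 18 h at 37 C. ONE-Glo was then added and luminescence read after 30 min.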

[6] = qHTS RealTime-Glo MT Cell Viability Assay in HepG2 cells - 24 hour (AID 1224867); also: nearly all actives have a fitted effect of over 50% in size
Summary of the method: (§1)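 Compound treatment began 5 h after plating HepG2 cells (600/well) with NanoLuc luciferase and prosubstrate. Plates stayed at 37 C for 40 h; luminescence was captured at six time points, 0 h through 40 h.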

[7] = qHTS RealTime-Glo MT Cell Viability Assay in HEK293 cells - 32 hour (AID 1224868); also: top concentration of the series differs between compounds; nearly all actives have a fitted effect of over 50% in size
Summary of the method: (§2)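 Quantitative high-throughput screen of the Tox21 10K library in HEK293: cells and RealTime-Glo reagents plated together, compound added at 5 h, luminescence monitored through 40 h at 37 C.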

[8] = A CellTox Green Cytotoxicity Assay to monitor cytotoxicity in HEK293 cells - 0 hour (AID 1224869); also: nearly all actives have a fitted effect of over 50% in size
Summary of the method: (§3)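 Each value comes from one timepoint of a single continuous run in which HEK293 cells with CellTox Green were exposed to compound for up to 40 h at 37 C, dye fluorescence rising with cell death.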

[9] = qHTS RealTime-Glo MT Cell Viability Assay in HepG2 cells - 40 hour (AID 1224870); also: nearly all actives have a fitted effect of over 50% in size
Summary of the method: (§4)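 HepG2 cells (600/well) mixed with RealTime-Glo MT reagent, settled 5 h at 37 C/5% CO2 before compound addition. Nonlytic NanoLuc luminescence from viable-cell prosubstrate reduction read repeatedly during 40 h treatment at 37 C.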

[10] = A CellTox Green Cytotoxicity Assay to monitor cytotoxicity in HEK293 cells - 40 hour (AID 1224871); also: nearly all actives have a fitted effect of over 45% in size
Summary of the method: as §3

[11] = qHTS RealTime-Glo MT Cell Viability Assay in HEK293 cells - 16 hour (AID 1224872)
Summary of the method: as §2

[12] = qHTS RealTime-Glo MT Cell Viability Assay in HepG2 cells - 8 hour (AID 1224873); also: nearly all actives have a fitted effect of over 55% in size
Summary of the method: as §4

[13] = qHTS RealTime-Glo MT Cell Viability Assay in HEK293 cells - 40 hour (AID 1224874); conditions: RealTime-Glo luminescence; max response: hits give low values; also: nearly all actives have a fitted effect of over 50% in size
Summary of the method: (§5)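 qHTS format; HEK293 cells with NanoLuc/prosubstrate reagent, 37 C/5% CO2 for 5 h pre-dosing; compounds 23 nL in DMSO; luminescence at each time point reflects viable cells.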

[14] = A CellTox Green Cytotoxicity Assay to monitor cytotoxicity in HepG2 cells - 16 hour (AID 1224876); also: nearly all actives have a fitted effect of over 45% in size
Summary of the method: (§6)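 Continuous culture of HepG2 cells with a membrane-impermeant DNA dye; rising fluorescence marks dead cells. Compound exposure lasted up to 40 h at 37 C, with reads every 8 h from 0 h.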

[15] = qHTS RealTime-Glo MT Cell Viability Assay in HepG2 cells - 32 hour (AID 1224877); also: nearly all actives have a fitted effect of over 55% in size
Summary of the method: as §1

[16] = A CellTox Green Cytotoxicity Assay to monitor cytotoxicity in HepG2 cells - 24 hour (AID 1224878); also: nearly all actives have a fitted effect of over 45% in size
Summary of the method: as §6

[17] = A CellTox Green Cytotoxicity Assay to monitor cytotoxicity in HepG2 cells - 40 hour (AID 1224879); also: nearly all actives have a fitted effect of over 40% in size
Summary of the method: as §6

[18] = qHTS RealTime-Glo MT Cell Viability Assay in HEK293 cells - 0 hour (AID 1224880); also: top concentration of the series differs between compounds; nearly all actives have a fitted effect of over 45% in size
Summary of the method: as §5

[19] = qHTS assay to identify small molecule agonists of the hypoxia (HIF-1) signaling pathway - cell viability counter screen (AID 1224844; calls by dose curve; also: nearly all actives have a fitted effect of over 50% in size)
Summary of the method: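 Luminescent ATP content (CellTiter-Glo, 30 min, room temperature) served as the viability measure in HRE-bla ME-180 cells exposed to compounds for 17 hrs in low-serum medium (0.5% dialyzed FBS).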

[20] = A CellTox Green Cytotoxicity Assay to monitor cytotoxicity in HEK293 cells - 24 hour (AID 1224875); also: nearly all actives have a fitted effect of over 45% in size
Summary of the method: as §3
% is scaled to controls: 0 for no effect and ±100 for the full control effect.

C[Si](C)=O
inactive: activation (H2AX phosphorylation) [1] -1.6% [at 14 µM] | activation [2] -1.19% [at 7.01 µM] | activity change, negative = cytotoxicity [3] -6.59% [at 14 µM] | activity, negative = inhibition [4] 1.05% [at 8.39 µM] | activity change, positive = activation [5] 0.654% [at 8.39 µM] | activity change, negative = cytotoxicity [6] 0.943% [at 6.97 µM] | activity change, negative = cytotoxic [7] 1.65% [at 6.97 µM] | cytotoxicity [8] 2.11% [at 6.97 µM] | activity change, negative = cytotoxic [9] -3.86% [at 6.97 µM] | cytotoxicity increase [10] 12.6% [at 6.97 µM] | activity change, negative = cytotoxicity [11] 2.27% [at 6.97 µM] | viability change, negative = cytotoxic [12] 1.52% [at 6.97 µM] | max response [13] 0.522% | cytotoxicity increase [14] -6.23% [at 6.97 µM] | activity change, negative = cytotoxic [15] 0.305% [at 6.97 µM] | cytotoxicity [16] -4.98% [at 6.97 µM] | cytotoxicity increase [17] -11.7% [at 6.97 µM] | activity change, negative = cytotoxicity [18] -1.57% [at 6.97 µM]

N#Cc1ccc(C(=O)O)cc1
inactive: outcome [19] | outcome [1] | Potency [4] | activity change, positive = activation [5] 1.83% | outcome [6] | Potency [7] | outcome [8] | outcome [9] | Potency [10] | outcome [12] | max response [13] 3.59% | outcome [20] | outcome [14] | outcome [15] | outcome [16] | Potency [17]

C[C@@H]1O[C@@H](O[C@@H]2[C@@H](O)[C@H](OCCc3ccc(O)c(O)c3)O[C@H](CO[C@@H]3O[C@H](CO)[C@@H](O)[C@H](O)[C@H]3O)[C@H]2OC(=O)/C=C/c2ccc(O)c(O)c2)[C@H](O)[C@H](O)[C@H]1O
inactive: outcome [19] | Potency [3] | outcome [6] | outcome [8] | outcome [9] | Potency [10] | Potency [11] | max response [13] -18.6% | outcome [20] | outcome [14] | outcome [15] | outcome [16] | Potency [18]

NC(CO)C(=O)NNCc1ccc(O)c(O)c1O (configuration not stated)
inactive: outcome [19] | Potency [4] | activity change, positive = activation [5] 1.5% [at 42.5 µM] | outcome [6] | Potency [7] | outcome [8] | outcome [9] | Potency [10] | Potency [11] | max response [13] 2.85% | outcome [20] | outcome [14] | outcome [15] | outcome [16] | Potency [17] | Potency [18]

CC(CC=O)CCCC(C)(C)O (configuration not stated)
inactive: outcome [19] | outcome [1] | Potency [4] | outcome [6] | Potency [7] | outcome [8] | outcome [9] | Potency [10] | Potency [11] | outcome [12] | max response [13] 3.36% | outcome [20] | outcome [14] | outcome [15] | outcome [16] | Potency [17] | Potency [18]

CCC(C)(CCC(C)C)C(=O)O (configuration not stated)
inactive: outcome [1] | outcome [2] | Potency [3] | Potency [4] | activity change, positive = activation [5] -1.46% | outcome [6] | Potency [7] | outcome [8] | outcome [9] | Potency [10] | Potency [11] | max response [13] 2.99% | outcome [14] | outcome [15] | outcome [16] | Potency [17] | Potency [18]

O=C(O)c1cc(Br)c(O)c(Br)c1
inactive: outcome [19] | outcome [2] | Potency [3] | Potency [4] | activity change, positive = activation [5] 4.86% | outcome [6] | Potency [7] | outcome [8] | outcome [9] | Potency [10] | outcome [12] | max response [13] -4.67% | outcome [20] | outcome [14] | outcome [15] | outcome [16] | Potency [17] | Potency [18]

CCNC(=O)C1CC(C)CCC1C(C)C (configuration not stated)
inactive: outcome [1] | outcome [2] | Potency [3] | Potency [4] | activity change, positive = activation [5] -8.38% | outcome [6] | Potency [7] | outcome [8] | outcome [9] | Potency [10] | Potency [11] | outcome [12] | max response [13] 2.62% | outcome [20] | outcome [14] | outcome [15] | outcome [16] | Potency [17] | Potency [18]

C[C@H](CCC(=O)O)[C@H]1CC[C@H]2[C@@H]3C(=O)C[C@@H]4CC(=O)CC[C@]4(C)[C@H]3CC(=O)[C@]12C
inactive: outcome [19] | outcome [1] | Potency [4] | activity change, positive = activation [5] -0.444% [at 42.5 µM] | outcome [6] | Potency [7] | outcome [8] | outcome [9] | Potency [10] | Potency [11] | max response [13] 4.35% | outcome [20] | outcome [14] | outcome [15] | outcome [16] | Potency [17] | Potency [18]

Cc1ccccc1N=O
inactive: outcome [1] | outcome [2] | Potency [3] | Potency [4] | activity change, positive = activation [5] 6.56% | outcome [6] | Potency [7] | outcome [8] | outcome [9] | Potency [10] | Potency [11] | outcome [12] | max response [13] 9.08% | outcome [20] | outcome [14] | outcome [15] | outcome [16] | Potency [17] | Potency [18]

CCCCOC(=O)c1ccccc1
inactive: outcome [1] | outcome [2] | Potency [3] | Potency [4] | activity change, positive = activation [5] 1.54% | outcome [6] | Potency [7] | outcome [8] | outcome [9] | Potency [10] | Potency [11] | outcome [12] | max response [13] 4.16% | outcome [14] | outcome [15] | outcome [16] | Potency [17]

Brc1ccc(-c2ccccc2)cc1
inactive: outcome [19] | outcome [2] | Potency [3] | outcome [6] | Potency [7] | outcome [8] | outcome [9] | Potency [10] | Potency [11] | max response [13] 1.08% | outcome [20] | outcome [14] | outcome [15] | outcome [16] | Potency [17] | Potency [18]

Nc1ccc2cc(S(=O)(=O)O)cc(O)c2c1
inactive: outcome [19] | Potency [3] | Potency [4] | activity change, positive = activation [5] 1.3% | outcome [6] | Potency [7] | outcome [8] | outcome [9] | Potency [10] | Potency [11] | outcome [12] | max response [13] 0.478% | outcome [14] | outcome [15] | outcome [16] | Potency [17]

CCCC/C=C\CCCCCCCCCC=O
inactive: outcome [1] | outcome [2] | Potency [3] | Potency [4] | activity change, positive = activation [5] 2.29% | outcome [6] | Potency [7] | outcome [8] | outcome [9] | Potency [10] | Potency [11] | outcome [12] | max response [13] -10.9% | outcome [14] | outcome [15] | outcome [16] | Potency [17] | Potency [18]

— PubChem BioAssay (Tox21)
